Bead autofluor – compound fluorescence in toxin protease inhibitor counterscreen; compound autofluorescence counterscreen, microsphere flow cytometry; hits give high values; fluorescence intensity (concentration not given with the values); 3.1% of 360,000 active; AID 624483; in the data active = fluorescence intensity above about 16000; inconclusive = no clear call, values can overlap the other calls
BoNT F protease – inhibitors of Botulinum neurotoxin F light chain protease; 0.22% of 360,000 active; inhibition, % at 10 µM; Multiplex microsphere protease cleavage assay, flow cytometry; AID 588497; in the data active = inhibition above about 35%, passing the limit was not always enough; inconclusive = no clear call, values can overlap the other calls; also: plate controls were buffer without enzyme for full effect and enzyme alone for no effect
BoNT A protease – blocks Botulinum neurotoxin A light chain protease | multiplex microsphere protease substrate cleavage, flow cytometry | 0.17% of 360,000 active | inhibition, % at 10 µM | AID 588499; also: plate controls were buffer without enzyme for full effect and enzyme alone for no effect
VHR inh abs – blocks human VHR1 dual specificity phosphatase. recombinant VHR phosphatase, pNPP absorbance. inhibition, % at 13.3 µM. 0.52% of 290,000 active. AID 1654; in the data active = inhibition above about 50%
Target sequence (P51452 whole entry, looked up): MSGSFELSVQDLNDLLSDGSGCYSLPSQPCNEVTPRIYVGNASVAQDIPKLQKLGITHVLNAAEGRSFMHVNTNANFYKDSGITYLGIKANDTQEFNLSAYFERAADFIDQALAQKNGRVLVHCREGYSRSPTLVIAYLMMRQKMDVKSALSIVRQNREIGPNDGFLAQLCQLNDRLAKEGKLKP
Anthrax LF inh2 – inhibitors of Bacillus anthracis lethal factor protease; P15917; 0.12% of 360,000 active; multiplex microsphere protease cleavage assay, LF; AID 588501; inhibition, % at 10 µM; also: plate controls were buffer without enzyme for full effect and enzyme alone for no effect
SARS 3CLpro inh – SARS-CoV 3CLpro protease inhibition | P0C6X7 | recombinant SARS-CoV 3CLpro, quenched FRET peptide cleavage | inhibition, % at 6 µM | 0.14% of 290,000 active; in the data active = inhibition above about 12%
Starred values were filed as active, the others as inactive; ? = inconclusive; · = no result given. A selection: hits, their analogues and other compounds. The true share with any hit is near 3.9%. Rule as the data show it, unless noted: active = inhibition above about 30%; inconclusive = no clear call, values can overlap the other calls; inactive = below that.

SMILES	Bead autofluor	BoNT F protease	BoNT A protease	VHR inh abs	Anthrax LF inh2	SARS 3CLpro inh
O=C(CN1CCCCC1)N/N=C/c1ccc(Cl)cc1	·	·	·	29.3	·	-3.3
Cc1cc(C)c(S(=O)(=O)c2c(C)cccc2C)c(OCC(C)C)n1	23555*	-2.0	-0.5	10.8	0.1	1.2
O=S(=O)(c1ccc(F)cc1)N1CCCC(c2nc(-c3ccc(F)cc3)no2)C1 (stereo not drawn)	3995	-14.7	-1.0	·	-3.0	·
COc1ccc(N2CCN(C(=O)CN=C3NS(=O)(=O)C(c4ccc(C)cc4)=C3C)CC2)cc1	17288*	-1.0	-2.8	-8.6	-0.3	3.1
CC1CCCCC1NC(=O)C1CCN(S(=O)(=O)N2CCCCCC2)CC1 (stereo not drawn)	18939*	11.2	9.9	10.7	-13.6	-3.1
O=C1CC(NNC(=O)c2ccccc2)C(=O)N1 (stereo not drawn)	9541	11.8	0.2	10.5	-12.5	-3.6
Cc1ccccc1Oc1ncccc1C(=O)/C(C#N)=C/N(C)C	23141*	-0.8	-2.1	1.8	-0.9	4.2
c1ccc(CNc2ccc(CNc3ncn[nH]3)cc2)cc1	22732*	-5.8	?	-5.3	-8.9	-1.5
COc1ccc(NC(=O)OCCn2c([N+](=O)[O-])cnc2C)cc1	2357	0.9	0.0	7.4	-1.7	0.7
Cc1ccc(C(=O)CN2CCN(c3ccccn3)CC2)c(C)c1	4308	-18.5	-4.1	-10.0	-4.0	2.6
Cc1ccc(S(=O)(=O)NC(CC(=O)O)c2ccco2)cc1 (stereo not drawn)	16531*	-2.5	?	6.6	-4.6	0.6
COC(=O)/C(N=Nc1cccc(C(F)(F)F)c1)=C(\C)O	2804	7.7	-0.3	13.2	-2.0	2.6
CCOc1ccccc1-n1nnnc1SCc1nc2ccccc2s1	17496*	-8.4	-4.2	2.5	-2.9	2.3
O=c1cc(O)c2c(=O)n(-c3ccccc3)c3ccccc3c2o1	4355	9.8	0.9	-4.3	1.6	0.3
CCC(C)NC(=O)N[C@@H](CCSC)C(=O)OC (stereo partly drawn)	10858	-4.0	-0.6	56.4*	1.1	1.4
CCCCC(CC)C(=O)NCCc1ccc(S(N)(=O)=O)cc1 (stereo not drawn)	23826*	-1.4	-0.3	1.9	-2.1	-3.6
COc1ccccc1CNC(=O)COC(=O)COc1ccccc1Cc1ccccc1	6522	-2.9	-1.9	·	-1.1	·
CC1CCCCN1C(=O)NC12CC3CC(CC(C3)C1)C2 (stereo not drawn)	22908*	1.6	0.2	13.3	0.1	8.4
C#CCOC(=O)c1ccccc1C(=O)OCC#C	2823	-6.4	-0.3	17.3	-3.1	-0.1
CC1(C)CC(=O)C(C=NCC2CCNCC2)=C(O)C1	4183	1.4	0.1	3.5	-11.2	-5.4
Cc1cc(C)cc(OCC(=O)N(Cc2ccccc2)C2CCS(=O)(=O)C2)c1 (stereo not drawn)	5459	13.7	0.5	15.3	-0.5	-7.6
COc1ccc(CNC(=O)c2ccccc2[N+](=O)[O-])cc1	11205	-6.4	-0.2	20.2	-3.9	2.5
CCCNc1nc(Nc2ccc(C)cc2)nc(N2CCCC2)n1	16266*	1.0	0.2	15.5	-0.1	1.7
CC(=O)Nc1nc(C)c(Oc2ccccc2)c(=O)[nH]1	20911*	2.7	1.6	22.1	-11.7	-3.1
COC(=O)c1ccccc1NC(=O)Cn1c(SC)c(F)cnc1=O	19945*	4.8	1.3	-16.3	-1.4	-3.8
SMILES	Bead autofluor	BoNT F protease	BoNT A protease	VHR inh abs	Anthrax LF inh2	SARS 3CLpro inh
Cc1ccc(NC(=O)Nc2cccnc2)cc1Cl	3209	8.0	-4.1	9.5	-8.1	21.3*
COc1cccc(C2C(C#N)=C(N)Oc3c2oc(CO)cc3=O)c1OC (stereo not drawn)	22208*	2.0	0.6	11.8	-1.3	3.6
CN1C(=O)CC(N2CCN(CC(=O)N3CCCC3)CC2)C1=O (stereo not drawn)	3298	0.7	0.9	40.1	1.7	-4.0
CC(=O)NCCn1c(SCC(=O)OCc2ccccc2)nc2ccccc2c1=O	6113	17.5	4.6	22.4	15.1	-6.0
COc1ccccc1-c1coc2c(CN3CCC(C)CC3)c(O)ccc2c1=O	·	·	·	57.0*	·	1.5
N#C/C(=C\c1ccc(N2CCOCC2)c([N+](=O)[O-])c1)c1nc2ccccc2[nH]1	2111	-11.1	0.2	7.3	0.8	2.7
Fc1ccc(-c2ccnc3nc(N4CCOCC4)nn23)cc1	23704*	-2.7	-0.8	20.5	-1.3	0.0
Cc1ccc(OC(=O)c2ccncc2)c(C)c1	3621	46.6*	-0.3	7.4	-12.8	3.0
O=C(NCc1ccccn1)c1ccc(Cl)cc1Cl	18047*	8.1	6.6	5.0	-2.7	-0.2
CCn1c(=N)n(CC(=O)C(C)(C)C)c2ccccc21	8194	-12.2	-0.8	-11.1	-0.8	4.0
Nc1c(C(=O)OCC2CCCO2)c2nc3ccccc3nc2n1C1CCCC1 (stereo not drawn)	32531*	-28.9	-19.5	4.0	-0.2	-3.2
CNC(=O)COC(=O)c1cc(=O)[nH]c2ccccc12	23831*	-1.8	0.1	29.7	0.2	-2.0
COCCNC(=O)C1(C)CCCN(Cc2cc(C(F)(F)F)ccc2Cl)C1 (stereo not drawn)	3575	-2.8	-0.2	·	-1.2	·
Cc1ccc(C(=O)CC(C(=O)O)c2cn(CCC#N)c3ccccc23)cc1 (stereo not drawn)	5323	-3.2	-1.2	4.6	-7.4	-0.7
CC(C)(C)c1nc2ccccc2c2nnc(SCC(=O)NCc3ccco3)n12	16855*	-1.1	-1.4	4.5	-1.2	5.8
COc1ccc(Cn2nnnc2C(c2cc3cccc(C)c3[nH]c2=O)N2CCN(C)CC2)cc1 (stereo not drawn)	3345	-5.7	-0.6	13.9	-8.0	-5.0
O=C1c2ccccc2C(=O)N1Cc1ccc2c(c1)OCO2	8057	-0.9	0.2	25.6	-5.1	5.2
CCCc1[nH]nc2c1C1(C(=O)N(CC(N)=O)c3ccccc31)C(C(=O)OC)=C(N)O2 (stereo not drawn)	2689	8.0	0.1	17.7	-1.6	-2.8
CCOC(=O)C1=C(C)Nc2ccccc2N=C1NC(=O)Cc1ccc(OC)cc1	2146	-5.8	-0.8	50.8*	-4.4	-0.9
O=C(COC(=O)/C=C/c1cnc2ccccc2n1)NCC(F)(F)F	3992	?	0.8	17.1	-1.5	-0.8
Cc1ccc2c(c1)NCCO2	23601*	-1.2	?	15.4	-6.0	2.8
COc1cccc(NC(=O)CN(C)C(=O)CCCc2nc3ccccc3s2)c1	7286	-17.6	-7.0	·	2.5	·
COc1ccc(C2C(C#N)=C(N)Oc3c2oc(CO)cc3=O)c(OC)c1OC (stereo not drawn)	?	-3.7	1.4	8.1	-16.3	-1.6
CCCCCC1CC(CC#CCN2CCOCC2)C(=O)O1 (stereo not drawn)	21965*	5.7	4.5	17.7	-1.1	-3.2
O=c1c(Cc2ccc(Cl)cc2)c(O)ccn1Cc1ccncc1	4403	3.2	-1.5	21.6	-4.8	1.4
COCC(C)NC(=O)c1ccc(N(C)C)cc1 (stereo not drawn)	17509*	-5.5	-2.0	-14.1	-2.0	0.6
